Molecules are shown by their SMILES. Calls of active or inactive are those of the source.

Here are results for 15 compounds from PubChem BioAssay.

For experiment [1], the system named is Plasmodium falciparum Sir2 (PF13_0152, Sir2A). Put plainly: pfSir2 binders on small-molecule microarrays, primary screen, biochemical, small-molecule microarray, 635 nm fluorescence (AID 1098).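 Further: score merges spot fluorescence intensity with its signal-to-noise ratio.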 The conditions noted are these: small-molecule microarray binding, fluorescence 635 nm; higher = more signal.
Experiment [2] is described as follows: small-molecule microarray binders of probe aDKK1, primary screen, biochemical, biotinylated probe, 635/667 nm fluorescence (AID 1099).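 Further: score merges 667nm spot fluorescence with signal to noise across triplicate slides; reference of the scale not given here.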 The conditions noted are these: higher = more signal.
Experiment [3] can be described thus: small-molecule microarray binders of probe aCHRDL2, primary screen, biochemical, biotinylated probe, 635/667 nm fluorescence (AID 1100). The conditions noted are these: higher = more signal.
Experiment [4] can be described thus: splicing luciferase reporter signal modulators, primary screen, spliceosome inhibition project, cell-based, HEK293, splice +/- reporter (AID 1101).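 Further: HEK293 cells carrying a splicing-competent luciferase reporter gene; test concentration not given here.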 The conditions noted are these: luminescence, 24 h, higher = more signal, called active from +8 up or from −8 down.
In experiment [5] the target is Fibroblast growth factor 10 (Homo sapiens) (UniProt O15520). The experiment can be described thus: FGF10 binders on small-molecule microarrays, primary screen, biochemical, small-molecule microarray, 635 nm fluorescence (AID 1102). The conditions noted are these: FGF10 binding, fluorescence 635 nm, higher = more signal.
Experiment [6] has as its system glycogen synthase kinase-3 (GSK3A per assay name; protocol says GSK3B). The experiment can be described thus: GSK3 binders on small-molecule microarrays, primary screen, biochemical, small-molecule microarray, 635 nm fluorescence, GSK3A (AID 1103). Further: the record names both GSK3A and GSK3B. The conditions noted are these: small-molecule microarray binding, fluorescence 635 nm; higher = more signal.
In experiment [7] the target is Epidermal growth factor receptor (Homo sapiens) (UniProt P00533). Put plainly: EGFR binders on small-molecule microarrays, primary screen, biochemical, small-molecule microarray, 635 nm fluorescence (AID 1104).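 Further: score merges 667 nm emission intensity with spot signal to noise over triplicate slides.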 The conditions noted are these: EGFR binding, higher = more signal.
In experiment [8] the target is Follistatin-related protein 3 (Homo sapiens) (UniProt O95633). Put plainly: FSTL3 binders on small-molecule microarrays, primary screen, biochemical, small-molecule microarray, 635 nm fluorescence (AID 1105).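 Further: score merges emission near 667 nm and signal to noise per printed spot across three slides.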 The conditions noted are these: FSTL3 binding, higher = more signal.
Experiment [9] concerns the target Dickkopf-related protein 1 (Homo sapiens) (UniProt O94907). Put plainly: DKK1 binders on small-molecule microarrays, primary screen, biochemical, small-molecule microarray, 635 nm fluorescence scan (AID 1106).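 Further: score merges emission near 667 nm with signal to noise over three replicate slides.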 The conditions noted are these: DKK1 binding, higher = more signal.
Experiment [10] relates to Inhibin beta A chain (activin A). Put plainly: INHBA (activin A) binders on microarrays, primary screen, biochemical, small-molecule microarray, 635 nm fluorescence scan (AID 1107).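 Further: mouse activin A protein probed at 4.33 µg/mL on printed slides; score merges bound-protein fluorescence near 667 nm with spot signal-to-noise.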 The conditions noted are these: small-molecule microarray binding, higher = more signal.

Sequence of Fibroblast growth factor 10 (Homo sapiens) (O15520 whole entry, looked up): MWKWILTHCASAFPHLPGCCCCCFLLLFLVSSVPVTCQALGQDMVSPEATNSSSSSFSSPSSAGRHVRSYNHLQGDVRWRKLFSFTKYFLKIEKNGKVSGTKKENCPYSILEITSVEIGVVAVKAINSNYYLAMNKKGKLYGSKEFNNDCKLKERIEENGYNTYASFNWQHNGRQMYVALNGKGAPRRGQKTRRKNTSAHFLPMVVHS
Sequence of Follistatin-related protein 3 (Homo sapiens) (O95633 whole entry, looked up): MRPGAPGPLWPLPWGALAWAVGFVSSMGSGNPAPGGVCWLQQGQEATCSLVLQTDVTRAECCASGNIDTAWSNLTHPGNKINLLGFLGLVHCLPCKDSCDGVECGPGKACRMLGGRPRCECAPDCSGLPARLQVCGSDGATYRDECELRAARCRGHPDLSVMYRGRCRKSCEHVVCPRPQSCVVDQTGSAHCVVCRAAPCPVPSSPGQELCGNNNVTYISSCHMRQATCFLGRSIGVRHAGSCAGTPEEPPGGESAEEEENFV
Sequence of Dickkopf-related protein 1 (Homo sapiens) (O94907 whole entry, looked up): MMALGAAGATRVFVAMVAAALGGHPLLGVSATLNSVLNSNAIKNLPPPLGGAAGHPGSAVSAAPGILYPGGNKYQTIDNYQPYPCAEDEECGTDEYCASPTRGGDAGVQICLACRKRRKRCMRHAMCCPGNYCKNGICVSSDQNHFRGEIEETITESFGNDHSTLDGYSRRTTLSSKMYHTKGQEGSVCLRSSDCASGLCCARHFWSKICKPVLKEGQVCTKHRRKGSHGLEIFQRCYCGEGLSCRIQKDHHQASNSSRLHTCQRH
Sequence of Epidermal growth factor receptor (Homo sapiens) (P00533 whole entry, looked up): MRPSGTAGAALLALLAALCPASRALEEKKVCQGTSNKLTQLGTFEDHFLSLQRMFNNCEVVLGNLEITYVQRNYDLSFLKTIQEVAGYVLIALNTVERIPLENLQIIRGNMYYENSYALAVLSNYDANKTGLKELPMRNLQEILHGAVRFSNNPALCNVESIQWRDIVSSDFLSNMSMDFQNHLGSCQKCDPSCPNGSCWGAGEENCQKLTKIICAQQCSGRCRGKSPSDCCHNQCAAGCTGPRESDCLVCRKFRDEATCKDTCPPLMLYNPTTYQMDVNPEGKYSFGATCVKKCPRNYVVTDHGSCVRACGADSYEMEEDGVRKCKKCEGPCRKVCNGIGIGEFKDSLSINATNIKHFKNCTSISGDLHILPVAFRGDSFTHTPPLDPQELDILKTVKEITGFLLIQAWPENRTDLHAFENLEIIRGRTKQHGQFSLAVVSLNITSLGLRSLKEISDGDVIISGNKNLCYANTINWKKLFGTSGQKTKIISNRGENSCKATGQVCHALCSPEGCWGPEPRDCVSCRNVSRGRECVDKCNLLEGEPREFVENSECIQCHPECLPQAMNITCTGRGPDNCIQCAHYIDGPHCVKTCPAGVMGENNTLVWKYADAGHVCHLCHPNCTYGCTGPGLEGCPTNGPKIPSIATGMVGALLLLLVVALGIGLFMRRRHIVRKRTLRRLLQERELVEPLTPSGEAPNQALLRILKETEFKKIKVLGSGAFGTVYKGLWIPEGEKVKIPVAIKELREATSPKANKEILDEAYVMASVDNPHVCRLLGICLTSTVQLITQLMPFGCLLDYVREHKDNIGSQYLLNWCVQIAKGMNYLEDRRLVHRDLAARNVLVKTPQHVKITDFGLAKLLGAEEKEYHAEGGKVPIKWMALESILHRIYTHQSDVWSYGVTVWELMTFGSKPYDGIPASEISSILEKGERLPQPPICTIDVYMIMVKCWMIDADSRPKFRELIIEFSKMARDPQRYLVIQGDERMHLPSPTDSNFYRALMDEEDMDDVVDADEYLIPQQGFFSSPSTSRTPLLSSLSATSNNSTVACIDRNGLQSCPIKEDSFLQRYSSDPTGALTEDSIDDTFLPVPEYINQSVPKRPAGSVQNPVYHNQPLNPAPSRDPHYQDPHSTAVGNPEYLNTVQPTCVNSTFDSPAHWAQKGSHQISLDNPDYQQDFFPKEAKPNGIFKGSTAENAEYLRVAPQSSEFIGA

`Cc1ccc(S[C@]2(C(=O)NCc3ccccc3)CC(=O)N(C3CCCCC3)[C@@H]2c2ccc(CO)cc2I)cc1`: the composite z-score in experiment [1] is 1.25; in [2], -0.0018; in experiment [3] it was 0.379; in experiment [5], 0.861; in experiment [6], 0.1; in experiment [7] it was -0.104. In addition, the composite z-score in experiment [8] is 0.226; in experiment [9], -0.358; in [10] it was -0.0734. Further, in [4], the z-score is -1.49 (inactive).

In the case of `CCOC(=O)C[C@H]1[C@H](OC(=O)c2cc3ccccc3oc2=O)[C@@H](NC(=O)CC(C)C)c2cc(OCCCO)ccc2N1C(=O)c1ccc2ccccc2n1`, the composite z-score in experiment [1] was 0.342; in experiment [2], -0.12; in [3], -0.53; in experiment [5], 1.32; in experiment [6] it was 0.998; in experiment [7], 0.548. The values for the composite z-score in experiment [8], in experiment [9] and in experiment [10] were 1.14, 0.409 and 0.413, respectively. Besides, the z-score in experiment [4] was 0.0136 (inactive).

As to `O=c1cccc(-c2ccc([N+](=O)[O-])cc2)o1`, the composite z-score in [1] is -0.632; in experiment [2], -0.0855; in experiment [3] it was -0.512; in experiment [5] it was 0.274; in experiment [6], 0.959; in experiment [7], 0.574. In addition, the composite z-score amounted to 0.534 in experiment [8], 0.0662 in experiment [9] and 1.22 in experiment [10]. Moreover, in experiment [4], the z-score is -1.49 (inactive).

As for `C=C(COC)C(=O)CC[C@@H](OC(C)=O)c1cccc(OCCO)c1`, the composite z-score in experiment [1] was 0.114; in [2] it was -0.0524; in experiment [3], 0.225; in experiment [5], 1.38; in [6], -0.911; in experiment [7] it was -0.934. Further, the composite z-score is -0.303 in [8], 0.227 in experiment [9] and 1.01 in [10]. Also, the z-score in experiment [4] was 1.32 (inactive).

`CC(C)[Si]1(C(C)C)OCc2cc(C3CC3)nc(-c3ccc(Oc4ccccc4)cc3)c21`: the composite z-score in experiment [1] was -0.777; in [2], 0.15; in experiment [3], 0.056; in experiment [5], -0.382; in experiment [6] it was -0.964; in experiment [7], -0.233. In addition, the results for the composite z-score in [8], in experiment [9] and in experiment [10] were -0.816, -0.604 and 0.228, respectively. Besides, the z-score in experiment [4] is -0.654 (inactive).

In the case of `Cc1ccc(S[C@]2(C(=O)NCC(F)(F)F)CC(=O)N(Cc3cc(C(F)(F)F)cc(C(F)(F)F)c3)[C@@H]2c2ccc(CO)cc2)cc1`, the composite z-score in experiment [1] was 1.13; in [2], -0.193; in experiment [3], 0.532; in experiment [5], -0.463; in experiment [6], -0.864; in experiment [7] it was -0.814. The composite z-score in experiment [8] was -0.861; in [9], -0.928; in experiment [10] it was -0.45. The z-score in experiment [4] was 0.507 (inactive).

Turning to `COC(=O)[C@@]1(Cc2ccc(OC)cc2)[C@H]2c3cc(C(=O)N4CCCC4)n(CCc4c[nH]c5ccc(O)cc45)c3C[C@H]2CN1C(=O)c1ccccc1`, the composite z-score came out at 1.29 in [1]; 1.24 in experiment [2]; 1.2 in experiment [3]; 1.06 in experiment [5]; 0.778 in experiment [6]; 0.309 in experiment [7]. Also, the composite z-score in experiment [8] was 1.13; in [9], -0.32; in experiment [10], 1.51. Further, the z-score in experiment [4] is 0.129 (inactive).

On to `O=C(NCc1ccc(F)cc1)[C@H]1C[C@H]2C(=O)NCC(=O)N2[C@H]1c1ccc(O)cc1`, for which the composite z-score was 1.01 in experiment [1]; 0.207 in experiment [2]; 0.112 in experiment [3]; 1.37 in experiment [5]; -0.88 in experiment [6]; 0.297 in experiment [7]. Further, the composite z-score in [8] is 0.138; in experiment [9] it was 0.787; in experiment [10], 0.43. Besides, the z-score in experiment [4] is -0.12 (inactive).

`CO[C@H]1O[C@H](CO)[C@@H](OC(=O)CCc2ccccc2)[C@@H]2OC(=O)[C@@H](Cc3ccccc3)C/C=C/C[C@H](Cc3ccccc3)C(=O)O[C@@H]12`: the composite z-score in [1] was 0.228; in experiment [2], 0.253; in experiment [3], 0.585; in [5], 0.469; in experiment [6] it was 0.714; in experiment [7] it was -0.199. For the same compound, the composite z-score in experiment [8] turned out to be 1.11; in experiment [9], 0.46; in experiment [10] it was 0.925. Also, the z-score in experiment [4] is -1.57 (inactive).

`CCOC(=O)C[C@H]1[C@H](OC(=O)c2cc3ccccc3oc2=O)[C@@H](NC(=O)c2ccccc2)c2cc(OCCCO)ccc2N1C(=O)c1ccccc1`: the composite z-score in experiment [1] is -0.06; in experiment [2] it was -0.198; in experiment [3], -0.432; in experiment [5] it was 0.836; in [6] it was 0.775; in experiment [7], 0.417. The composite z-score in experiment [8] was found to be 0.653; in experiment [9], 0.415; in experiment [10] it was 0.225. The z-score in [4] was -0.644 (inactive).

In the case of `CC(C)NC(=O)[C@@]1(C)c2ccccc2C(=O)N(Cc2ccc(OC(F)(F)F)cc2)[C@H]1c1ccc(CO)cc1`, the composite z-score in experiment [1] is 1.43; in experiment [2], -0.0863; in experiment [3], 0.77; in experiment [5] it was -0.962; in experiment [6], -0.85; in experiment [7] it was -1.43. Further, the values for the composite z-score in experiment [8], in experiment [9] and in experiment [10] were -1.19, -1.25 and -1.03, respectively. In addition, in experiment [4], the z-score was -1.08 (inactive).

On to `O=C(NCCN1CCOCC1)[C@@H]1c2ccccc2C(=O)N(Cc2ccccc2Cl)[C@H]1c1ccc(CO)cc1`, for which the composite z-score in experiment [1] was -0.855; in [2], -0.633; in [3] it was -0.803; in [5], -1.16; in [6] it was -0.52; in experiment [7], -0.494. Further, the composite z-score in experiment [8] is 0.0801; in experiment [9] it was -0.569; in experiment [10], 0.823. Further, in experiment [4], the z-score is -0.284 (inactive).

For the compound `[N-]=[N+]=Nc1ccccc1[C@@H]1OC(c2ccc(OCCCO)cc2)=N[C@]1(Cc1ccccc1)C(=O)O`, the composite z-score in experiment [1] is 0.77; in [2], 0.973; in [3], 0.0948; in experiment [5], 0.747; in experiment [6], 0.655; in experiment [7], -0.129. Moreover, the values for the composite z-score in experiment [8], in experiment [9] and in experiment [10] were 0.455, -0.347 and 1.2, respectively. In experiment [4], the z-score was -0.689 (inactive).

`O=C1O[C@@H](c2ccccc2)[C@@H](c2ccccc2)N2[C@@H](c3ccc(O)cc3)[C@]3(C(=O)Nc4ccc(C#CCCO)cc43)[C@@H](C(=O)N3CCN(c4ncccn4)CC3)[C@H]12`: the composite z-score in [1] was 1.64; in experiment [2] it was -1.25; in experiment [3], -1.14; in experiment [5], 1.4; in [6], 1.29; in [7], 0.103. Further, the composite z-score is 0.89 in experiment [8], -0.0103 in experiment [9] and -0.0153 in experiment [10]. In experiment [4], the z-score is -0.116 (inactive).

With `CC(C)NC(=O)[C@@]1(c2ccc([N+](=O)[O-])cc2)CC(=O)N(C2CCCCC2)[C@@H]1c1ccc(CO)cc1`, the composite z-score was 1.49 in experiment [1]; -0.723 in experiment [2]; 0.0339 in [3]; 1.23 in experiment [5]; 0.645 in [6]; 0.0344 in [7]. Further, the composite z-score was 1.04 in [8], 0.214 in [9] and -0.0249 in experiment [10]. Also, the z-score in [4] is 0.458 (inactive).
